In the first test the target is CHRM2. Description: pooled miR-30 sensor sort-seq; sequence = guide strand. As to conditions: shRNA.
Take TATTCTGCTTTTCATCTCCATT: the sensor-assay potency score (higher = more potent) was -1.16. Regarding TATTAGAGGCAACAGCACTGAC, the sensor-assay potency score (higher = more potent) was -0.688. Still for that read-out and setting: for TTAAAGGTCTTCTTGAAGGTGG the value was 0.265; for TCATCTTCACAATCTTGCGGGC, -0.203; for ATAAGGACTTGTAAGAGCCAGG, -0.765. Turning to TTTTGTGACACAGAAGTACCTG, the sensor-assay potency score (higher = more potent) is 0.758. Consider TTTAATGGAAACCATGACTAGG, for which the sensor-assay potency score (higher = more potent) was -0.722.

As to TAAAAAGTAATTGTTGACGGTC, the sensor-assay potency score (higher = more potent) came to 0.0384. TTTTGTGGTCCGCTTGACTGGG returned a sensor-assay potency score (higher = more potent) of 0.0688.

The next test addresses CHRNA1. The test is described as above. Particulars: shRNA.
For TATAACAGCAATGACAATGCAA, the sensor-assay potency score (higher = more potent) came to 0.464. Take TAGCTTTGCCACCAGACGGGTC: the sensor-assay potency score (higher = more potent) is -1.08.

Take TAGAACATCAGCAACTCCCTAG: the sensor-assay potency score (higher = more potent) is 0.223.

TTTGTCTTGCTTTTCTCTGGAT returned a sensor-assay potency score (higher = more potent) of -0.428. Sequence TTGATGGCCACGACAGAGCCGT yielded a sensor-assay potency score (higher = more potent) of -0.893. TTTTTTAGTGATTAGTTTCATT gave a sensor-assay potency score (higher = more potent) of -0.783.

TACTGCTTCCTCTCTCTCCAAA registered a sensor-assay potency score (higher = more potent) of -0.987. Same read-out and setting: then TTGACAATAGCAAAGTCACCAT, with -0.507; and TTGCAACGTACTTCCACTCTGC, with 0.505; and TTAGAACATCAGCAACTCCCTA, with -0.4.

For the sequence TTCATCCACATTGATGAGCTGT, the sensor-assay potency score (higher = more potent) was -0.162. Same read-out and setting: then TAGCTTTTAAAGATGGCTGGAG, with -0.126; and TTCTTAGTAGGTACAAAACTGA, with -0.855; and TAGACAAATCTTCCTCTCCTGC, with -0.927.

In turn, TAAGTATGGAATATAACACGTT showed a sensor-assay potency score (higher = more potent) of -0.0814. TTGTCTTGCTTTTCTCTGGATG displayed a sensor-assay potency score (higher = more potent) of -0.807.

In the case of TAGGTCACGGAGTGCTTCCAGC, the sensor-assay potency score (higher = more potent) is -1.17. The same measure, in the same setting: for TAAGCAAAGAATACACTTCATT the value was -1.02; for TACTGCAGGAGCACTTTGGTGA, 0.163.

With ATTTACTTCATCCACATTGATG, the sensor-assay potency score (higher = more potent) is -1.52. Still for that read-out and setting: for TACTTCATCCACATTGATGAGC the value was -0.906; for TAACACGTTTGATAAGTGCGAG, -0.52; for TAGCAAAGTCACCATCTGCATT, -1.03.

Sequence ATTGATGAGCTGTATCAGCTGC displayed a sensor-assay potency score (higher = more potent) of 0.306.

The target in another test is CHRNE. Described as above. As to conditions: shRNA.
Regarding ATCTTGTTGATGGTCTTGCCGT, the sensor-assay potency score (higher = more potent) is -1.25. As to TAGGTGACCTCCACTGCGCAGA, the sensor-assay potency score (higher = more potent) is -0.727. The same measure, in the same setting: then TTTTTCAAAATCAATTTCCTAC, with -0.288; and TTGATGGTCTTGCCGTCGTTGT, with -1.26.

Regarding TGTGTCGATGTCGATCTTGTTG, the sensor-assay potency score (higher = more potent) was -0.832. In turn, TAGAAGAGCGGCTTCCGGCGGA showed a sensor-assay potency score (higher = more potent) of 0.192.
Note: reference of the scale not given here.
